# Compound activity as filed in PubChem BioAssay.
# NPC1 prom act – NPC1 promoter activation. Huh7 NPC1 promoter luciferase reporter, 24 h. Potency, µM (top dose mostly 9.22 µM), without a hit: top-dose activation, actives largely listed as activators. 320,000 compounds, 2.4% hits; further: % of control where 0% means no effect; nearly all actives have a fitted effect of over 60% in size
#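 Compounds in DMSO were transferred onto Huh7 NPC1-luciferase reporter cells pre-incubated 2 h; after 24 h at 37 °C, Amplite reagent was dispensed and luminescence recorded 10 min later.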
# FLuc counter – inhibits or activates purified firefly luciferase, miR-21 counter-screen | Potency, µM (top dose mostly 57.5 µM), without a hit: top-dose activity change, negative = inhibition, hits mostly inhibitors | purified FLuc, Km substrates, luminescence inhibition | 360,000 compounds, 6.9% hits | P08659;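 further: plate controls were vehicle for no effect and reference inhibitor for full effect; nearly all actives have a fitted effect of over 55% in size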
# Target sequence (P08659 whole entry, looked up): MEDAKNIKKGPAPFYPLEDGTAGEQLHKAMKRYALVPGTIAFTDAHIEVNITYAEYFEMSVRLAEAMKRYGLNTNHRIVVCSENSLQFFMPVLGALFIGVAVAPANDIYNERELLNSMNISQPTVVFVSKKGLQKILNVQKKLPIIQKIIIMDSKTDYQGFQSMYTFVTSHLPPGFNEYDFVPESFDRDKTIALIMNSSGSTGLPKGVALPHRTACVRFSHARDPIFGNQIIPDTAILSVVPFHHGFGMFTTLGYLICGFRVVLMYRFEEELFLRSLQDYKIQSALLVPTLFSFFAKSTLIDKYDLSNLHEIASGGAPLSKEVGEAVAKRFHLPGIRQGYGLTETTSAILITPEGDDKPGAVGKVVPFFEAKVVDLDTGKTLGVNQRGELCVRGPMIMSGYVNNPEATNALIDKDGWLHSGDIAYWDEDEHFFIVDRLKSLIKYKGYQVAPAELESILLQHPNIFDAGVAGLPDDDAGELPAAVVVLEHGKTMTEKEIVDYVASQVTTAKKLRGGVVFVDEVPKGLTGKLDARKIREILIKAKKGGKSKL
#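 Purified P. pyralis luciferase (10nM final) with 10uM D-luciferin and 10uM ATP (Km levels) in 50mM Tris acetate pH 7.5, 10mM Mg acetate, 0.01% Tween-20, 0.05% BSA; qHTS 6-point titration, ~60 µM downward; luminescence read.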
# ELG1 genotoxic – inducers of genotoxicity in HEK293T ELG1-luciferase cells; HEK293T ELG1-luciferase reporter, luminescence, 16 h; Potency, µM (titrated, usually from 46 µM), without a hit: at the top dose activity change, positive = activation, actives largely listed as activators; 330,000 compounds, 1.3% hits; AID 504466; further: % of control where 0% means no effect; nearly all actives have a fitted effect of over 60% in size
#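 Genotoxic stress is detected as increased luminescence from luciferase-tagged ELG1 in HEK293T cells, measured with ONE-Glo after a 16 hr treatment at 37 °C.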
# KinaseGlo FLuc – Kinase-Glo luciferase inhibition (counter-screen) | Q27757 | Kinase-Glo luciferase, ATP luminescence, 8 min | Potency, µM (highest dose often 38.3 µM), for inactives: at the top dose activity change, negative = inhibition, hits mostly inhibitors | 200,000 compounds, 0.28% hits | AID 1379; further: on the % scale 0 is the no-effect control and ±100 the full control effect; nearly all actives have a fitted effect of over 60% in size
#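 Recombinant Kinase-Glo luciferase, 10 uM ATP (linear range), luciferin; imidazole pH 7.2 / KCl / MgCl2 / Tween / BSA buffer; 8 min RT; luminescence.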
# SMN2 splice up – SMN2 splice variant enhancement; HEK293 SMN2-luciferase splicing reporter, luminescence, 30-36 h; Potency, µM (series often up to 46.1 µM), for inactives: top-dose activity change, positive = activation, most hits filed as activators; 210,000 compounds, 2.8% hits; further: % of control where 0% means no effect; nearly all actives have a fitted effect of over 55% in size
#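 HEK293 cells carry an SMN2 minigene-luciferase reporter in which exon 7 inclusion puts luciferase in frame. Cells were seeded at 2000 cells/well, attached for 10-12 hours, then exposed to compounds for 30-36 hours at 37C before ONE-Glo luminescence.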
# Rab9 prom act – activators of Rab9 promoter | 320,000 compounds, 2.8% hits | Potency, µM (doses to about 9.22 µM), without a hit: at the highest dose activation, negative = inhibition, actives largely listed as activators | Huh7 Rab9 promoter-luciferase reporter, luminescence, 24 h | AID 485297; further: % of control where 0% means no effect; nearly all actives have a fitted effect of over 60% in size
#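 Huh7 reporter line, Rab9 promoter upstream of luciferase. Compound exposure 24 h at 37 °C in reduced-serum medium with 10% FBS. Read-out: luminescence.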
# * hit, by the source's call; u = inconclusive; x = not tested or not shown; [ ] = remark or other dose. In the library only some 7.5% were active in any assay of this set; here they are far more common. The call rests on the fitted dose curve; in most records, active means well fitted curve in the direction sought with a large enough effect; inconclusive means small, poorly fitted or top-dose-only effect, or another doubt; inactive means no such curve, though single readings can be large; an effect the other way counts as inactive or inconclusive. Potency means the concentration at half of the fitted maximal effect.
SMILES,NPC1 prom act,FLuc counter,ELG1 genotoxic,KinaseGlo FLuc,SMN2 splice up,Rab9 prom act
Cc1cc(C(=O)CN2CC(C)OC(C)C2)c(C)n1-c1ccccc1 (stereo not given),u,u,20.6µM*,-1.6%,u,u
CN(C)c1ccc(-c2nc3ccccc3n2C)cc1,0.316µM*,0.269µM*,u,10µM*,0.631µM*,0.224µM*
CCOC(=O)CSc1nc2ccc(C)cc2cc1C#N,2.82µM*,12µM*,2.31µM*,-4.5%,15.8µM*,1.41µM*
COc1ccc2c(c1)c1c(c(=O)n(-c3ccc(F)c(Cl)c3)c(=O)n1Cc1ccccc1F)n2C,x,-1.0%,x,x,x,x
CC(=O)Nc1cccc(-c2cn3cccnc3n2)c1,x,-2.0%,x,x,x,x
O=C1CCCCCN1Cc1nnc(SCc2nc3ccccc3s2)n1-c1ccccn1,18.3%,7.57µM*,u,-2.5%,-32.4%,u
O=C(/C=C/c1ccco1)Nc1ccc(-c2nc3ccccc3[nH]2)cc1,-22.9%,0.3%,17.3%,2.1%,3.55µM*,-37.7%
O=[N+]([O-])c1ccc2nc(-c3ccccc3)cc(-c3ccccc3)c2c1,-7.3%,1.4%,5.6%,-2.6%,-9.8%,-4.8%
CN1CCN(Cn2cc(/C=C/C(=O)c3ccccc3)c3ccccc32)CC1,u,2.39µM*,u,-3.7%,26.9%,2.82µM*
COc1ccc(-c2csc(C3=C(O)CN(CCCN4CCCC4=O)C3=N)n2)cc1OC,-3.0%,8.49µM*,1.1%,6.9%,u,13.3%
Clc1cccc(/C=N/Nc2nc(Cl)nc3ccccc23)c1,2.82µM*,4.78µM*,u,-0.3%,22.4µM*,3.98µM*
CCN(CC)S(=O)(=O)c1ccc(NC(=S)NC(=O)CC(C)C)cc1,-5.2%,0.2%,-1.8%,0.4%,-9.4%,1.1%
CC(C)(C)c1ccc(C(=O)NCc2ccccc2)cc1,23.4%,10.7µM*,16.9%,2.9%,x,6.31µM*
O=C(Nc1ccccc1C(=O)Nc1ccccc1)c1ccccc1F,-3.4%,0.2%,-0.7%,x,x,-3.4%
Cc1nc(N)sc1-c1csc(Nc2ccccc2)n1,u,10.7µM*,15.6%,0.3%,11.2µM*,2.82µM*
COC(=O)CC(=O)CSc1nc2c(cc1C#N)CCCCC2,21.6%,5.36µM*,u,2.8%,u,u
COc1ccccc1CNC(=O)CCc1c(C)nc2cc(-c3ccc(Cl)cc3)nn2c1C,x,6.1%,x,x,15.9%,x
COc1cccc(CNC(=O)C2CCCN(c3nn4cc(-c5ccc(C)cc5)nc4s3)C2)c1 (stereo not given),x,7.57µM*,x,x,x,x
COc1ccc(/C=N/NC(=O)c2ccc(N3CCCC3=O)cc2)cc1,-1.3%,u,2.1%,x,x,0.2%
O=c1[nH]cnc2c1ncn2[C@@H]1O[C@H](COS(=O)(=O)O)[C@@H](O)[C@H]1O,x,x,-0.1%,x,x,x
Cn1c(=O)c2[nH]c(/N=N\N3CCN(CCO)CC3)nc2n(C)c1=O,x,x,x,-8.3%[7.66 µM],-4.6%[9.22 µM],x
CCN(C(=O)Cn1c(=O)n(CCCS(=O)(=O)C2CCCCC2)c(=O)c2ccccc21)c1cccc(C)c1,x,-1.2%,x,x,-18.3%,x
CC(=O)Nc1cc(C)nn1-c1nc2ccccc2s1,-2.1%,u,u,-6.3%,126.0%,25.7%
O=C(/C=C/c1ccc2ccccc2n1)c1cc(Cl)ccc1O,9.0%,4.78µM*,11.3%,x,x,-2.0%
O=C(N/N=C/c1ccc(Cl)c([N+](=O)[O-])c1)c1cc(-c2ccccc2)nc2ccccc12,-5.6%,u,26.5%,8.5%,-33.8%,1.0%
c1ccc2c(c1)oc1c(Nc3ccc(CN4CCOCC4)cc3)ncnc12,2.24µM*,8.49µM*,2.06µM*,1.4%,-91.6%,u
COc1cc2c(cc1OC)CN(c1ccc(C(F)(F)F)cn1)CC2,26.7%,16.9µM*,u,x,x,17.2%
Cc1nnc(NC(=O)c2ccc(-c3cccc(C(F)(F)F)c3)o2)s1,1.8%,2.8%,3.2%,1.9%,u,11.2%
COc1ccc(NC(=O)c2cccc(NC(=O)c3ccccc3)c2)cc1,u,u,4.0%,x,x,u
